Screening results from PubChem.
Most compounds without a hit are left out; they make up all but 8% or so of the library.
KB-V1 cytotox: KB-V1 MDR subline cytotoxicity; KB-V1 MDR cells viability, CellTiter-Glo, 72 h; Potency, µM (titrated, usually from 46.1 µM), hits mostly cytotoxic; 400,000 tested, 3.4% active; AID 1347076; further: on the % scale 0 is the no-effect control and ±100 the full control effect; nearly all actives have a fitted effect of over 60% in size
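KB-V1 MDR subline cells in DMEM (phenol-red free, 10% FBS) exposed to compounds in qHTS concentration series for 72 h at 37 degrees C. Viability read by CellTiter-Glo luminescence; concentration-effect curves fitted after normalization and correction.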
MCF10A rerep: induces DNA re-replication in MCF 10a normal breast cells | MCF 10A DNA re-replication, Hoechst nuclear intensity, 48 h | Potency, µM (titrated, usually from 46.1 µM), inactives show at the highest dose activity, positive = re-replication, most hits filed as activators | 350,000 tested, 2.9% active; further: % of control where 0% means no effect; nearly all actives have a fitted effect of over 50% in size
HT1080 IDH1KD tx: kills HT-1080 cells with IDH1 knockdown; AID 686971; Potency, µM (top dose mostly 46.1 µM), inactives show at the top dose activity, negative = toxicity, actives largely listed as cytotoxic; 360,000 tested, 2% active; HT-1080 IDH1 knockdown viability, ATP luminescence, 48 h;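 further: 0% = DMSO wells and -100% = cell-free medium wells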
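IDH1KD HT-1080 cells, 750/well, RPMI + 5% FBS; compound pinned after 2 h settling; 48 h, 37 °C; CellTiter-Glo luminescence; % activity normalised to DMSO and no-cell wells; curves fitted, classed by r2 and efficacy.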
HT1080NT lethal: kills 2HG-producing HT-1080-NT fibrosarcoma cells | AID 686970 | HT-1080-NT fibrosarcoma viability, CellTiter-Glo ATP luminescence, 48 h | 360,000 tested, 1.6% active | Potency, µM (series often up to 46.1 µM), without a hit: at the highest dose activity, negative = less viability, usual class: cytotoxic;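 further: NT is the 2HG producing partner of a matched IDH1 knockdown line; 0% = DMSO-treated cells and -100% = media-only wells without cells; nearly all actives have a fitted effect of over 55% in size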
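Compounds were tested in concentration-response format on HT-1080-NT cells for 48 hours at 37 degrees C. Cell viability came from CellTiter-Glo luminescence; curves were classified by r2, response magnitude and activity.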
KB-3-1 cytotox: kills parental KB-3-1 adenocarcinoma cells; AID 1347075; 400,000 tested, 1.4% active; KB-3-1 viability, CellTiter-Glo ATP luminescence, 72 h; Potency, µM (doses to about 46.1 µM), most hits filed as cytotoxic; further: on the % scale 0 is the no-effect control and ±100 the full control effect; nearly all actives have a fitted effect of over 60% in size
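Viability of parental KB-3-1 cells, measured by CellTiter-Glo luminescence, followed a 72 h incubation at 37 °C with pinned compounds in phenol-red-free DMEM containing 10% FBS.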
SW480 rerep: DNA re-replication induction in SW480 cells. AID 624297. Potency, µM (doses to about 46.1 µM), for inactives: at the highest dose re-replication activation, most hits filed as activators. SW480 DNA re-replication, Hoechst DNA content imaging, 48 h. 340,000 tested, 1.8% active; further: % of control where 0% means no effect; nearly all actives have a fitted effect of over 55% in size
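Per well, 250 cells were exposed to pinned compound for 48 hr. Nuclear DNA was visualised with Hoechst (40 min, 37 C) and total object intensity recorded by fluorescence scanning.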
Active calls of the source: *; i = inactive; ? = inconclusive; . = no result given. The call rests on the fitted dose curve; in most records, active means well fitted curve in the direction sought with a large enough effect; inconclusive means small, poorly fitted or top-dose-only effect, or another doubt; inactive means no such curve, though single readings can be large; an effect the other way counts as inactive or inconclusive. Potency means the concentration at half of the fitted maximal effect.

SMILES | KB-V1 cytotox | MCF10A rerep | HT1080 IDH1KD tx | HT1080NT lethal | KB-3-1 cytotox | SW480 rerep
COc1ccc(N(C(=O)Cn2cnc3ccccc32)C(C(=O)NC2CCCCC2)c2ccccc2)cc1 (stereo not given) | i | ? | -29% | ? | i | 23µM*
Cn1c(SCc2c(F)cccc2Cl)nnc1-c1cccs1 | i | 6.5µM* | -4% | 2% | ? | ?
COc1ccc(-c2[nH]ncc2CNCC(C)(C)N2CCOCC2)cc1F | i | -7% | -12% | -2% | i | 1%
O=C(NCc1cccnc1)C(=O)Nc1nc(C23CC4CC(CC(C4)C2)C3)cs1 | i | ? | -11% | 23% | i | ?
O=[N+]([O-])c1cccc(-c2cc(-c3cc(Br)ccc3O)[nH]n2)c1 | 21µM* | 14% | ? | ? | 21µM* | ?
CCOc1ccccc1C1C(C#N)=C(N)Oc2cc(N)ccc21 (stereo not given) | i | 23µM* | -17% | 7% | i | ?
CC(C)C(N)c1csc(Nc2ccc(C(=O)N(C)Cc3ccccc3)cn2)n1 (stereo not given) | i | . | 15µM* | 15µM* | i | .
O=C(Nc1ccc(Cl)cc1)Nc1ccccc1C(=O)O | i | 25% | ? | -14% | i | ?
C#CCN(C[C@@H]1[C@@H](OC(=O)NC2CC2)[C@@H](OC(=O)NC2CC2)CN(C(=O)OC(C)C)N1C(=O)OC(C)C)S(=O)(=O)c1ccc(C)cc1 | i | . | -4% | -1% | i | .
CCCCn1c(Nc2ccccc2)nc2ccccc21 | i | 9% | 0% | -2% | i | 25%
O=C(N/N=C/c1ccco1)c1cc(-c2ccncc2)nc2ccccc12 | i | ? | ? | ? | ? | 16µM*
CCn1c2ccccc2c2cc(Nc3cc(C)nc4ncnn34)ccc21 | ? | ? | 1µM* | 0.58µM* | 0.23µM* | ?
Cc1cc(C)n2nc(C(=O)OCC(=O)N(C)Cc3ccccc3)nc2n1 | i | -1% | 13% | 12% | i | -94%
CCN(CC)C(=O)[C@H]1C[C@H](CC(=O)NC(C)(C)C)C(=O)N2CCc3c([nH]c4ccc(Cl)cc34)[C@]12C | i | -4% | 0% | 3% | i | 5%
CC(/C=C/c1ccccc1)=N\NC(=O)CCc1ccccc1 | i | -9% | 0% | 12% | i | 5%
COc1ccc(CC(=O)Nc2ccc(OC)c(NC(=O)c3ccco3)c2)cc1 | i | -2% | -12% | -9% | i | -1%
Cc1cccc(Nc2nc(N)c([N+](=O)[O-])c(N3CC(C)OC(C)C3)n2)c1 (stereo not given) | i | 1% | 5% | 4% | ? | -9%
Cc1ccc([C@H]2C[C@@H](n3cc(-c4ccc(F)cc4)nn3)[C@H](O)CN2C(=O)C2CCCCC2)cc1 | 9.2µM* | . | -3% | 1% | ? | .
COc1cc(OC)c2c(-c3cccc(-c4cccc(C)c4)c3)cc(=O)oc2c1 | i | ? | 5.8µM* | ? | i | ?
C=CCn1c(SCC(=O)Nc2nccs2)nnc1-c1cc2cccc(OC)c2o1 | 2.1µM* | 6% | ? | ? | i | 6%
CCOc1cc2c3c(c1)C1(C(=O)N3C(C)(C)CC2C)C(C#N)=C(N)N2C(=C1C#N)Nc1ccccc12 (stereo not given) | i | 16µM* | -11% | -10% | i | 2%
COc1cccc(NC(=O)CCSc2ccc3ccccc3n2)c1 | i | 10% | 6% | ? | i | 0%
CC(C)c1ccc(NC(=O)C2(C)Cc3c(-c4ccc(C(N)=O)cc4)ccnc3O2)cc1 (stereo not given) | i | . | -13% | -19% | i | .
O=C(NNc1nc2ccc(Cl)cc2s1)c1cc(-c2cccs2)nc2ccccc12 | ? | 18µM* | ? | ? | ? | ?
COc1ccc2c(c1)c(/C=N/Nc1nc3ccccc3[nH]1)c(C)n2C | i | 21µM* | ? | ? | i | ?
